Assay [1] has as its target Cytochrome P450 1A2 (Homo sapiens) (UniProt P05177). Nature of the assay: p450-cyp1a2 (AID 410; calls by dose curve; further: potency means the concentration at half of the fitted maximal effect). In outline:
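O-Demethylation of luciferin 6' methyl ether by human CYP1A2 is monitored as luciferase luminescence. Substrate sits at Km (100uM); enzyme is 20nM. Values are scaled to 57 uM furafylline as maximal inhibition.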

Assay [2] deals with Glucocorticoid receptor (Homo sapiens) (UniProt P04150). Nature of the assay: GR-GFP Redistribution (AID 450;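 active means compounds whose dose series gives a full or clear partial fitted curve of increased nuclear translocation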; further: potency means the concentration at half of the fitted maximal effect). Conditions: U2OS GR-GFP nuclear translocation, laser cytometry, 2 h.
Assay [3] shares this target. Nature of the assay: GR-EFC Redistribution (AID 451; calls by dose curve; further: potency means the concentration at half of the fitted maximal effect). The following applies: CHO-K1 GR-EFC translocation, beta-gal luminescence, 2 h. A digest of the protocol: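 CHO-K1 cells expressing nuclear EA and GR-ED fragments of b-gal; compounds titrated up to 46 uM final, 2 h at 37 C. GR nuclear translocation read as complemented b-gal luminescence after 1 h RT detection.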

Assay [4] concerns the target Cytochrome P450 3A4 (Homo sapiens) (UniProt P08684). Nature of the assay: qHTS Assay for Activators of Cytochrome P450 3A4 (AID 885). Further: nearly all actives have a fitted effect of over 65% in size. A digest of the protocol:
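Using 20nM recombinant human CYP3A4 in potassium phosphate (200mM), substrate Luciferin-PPXE at 25uM, luminescent luciferin detection followed a 60-min RT NADPH reaction; data scaled to 57 uM ketoconazole.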

Assay [5] in a line: Primary qHTS for small molecule stabilizers of the endoplasmic reticulum resident proteome: Secreted ER Calcium Modulated Protein (SERCaMP) assay (AID 1508630). Further: on the % scale 0 is the no-effect control and ±100 the full control effect. In outline:
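The SH-SY5Y reporter protocol was run at 3 concentrations up to 38.3 uM (primary) or 11 concentrations (follow-up): 16 h compound, 100 nM thapsigargin for 4 h, then extracellular luciferase luminescence.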
(In qHTS, concentration-response curves come from the screen itself.)

Assay [6] addresses Rap guanine nucleotide exchange factor 3 (Homo sapiens) (UniProt O95398). The experiment in a line: Confirmatory qHTS for antagonist of cAMP-regulated guanine nucleotide exchange factor 3 (EPAC1) (AID 1645880).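 Further: plate controls were DMSO only for no effect and full effect of the ATA control for full effect; nearly all actives have a fitted effect of over 55% in size.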 A digest of the protocol:
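Released BODIPY-GDP fluoresces less than Rap1-bound BODIPY-GDP; the signal is followed at 480/540 nm at 5-min intervals over 30 min, after 5 min at room temperature. Reactions contain 100 nM EPAC1, 250 nM RAP1B-BODIPY-GDP and 50 uM GDP; results are normalized to ATA and DMSO.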

Assay [7] shares this target. Nature of the assay: Confirmatory qHTS for agonist of cAMP-regulated guanine nucleotide exchange factor 3 (EPAC1) (AID 1645881).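 Further: EPAC1 catalysed release of BODIPY-GDP from Rap1B seen as fluorescence loss; 100% = effect of cAMP agonist control; nearly all actives have a fitted effect of over 75% in size.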
In assay [8] the target is Lysosomal acid glucosylceramidase (Homo sapiens) (UniProt P04062). The experiment in a line: Glucocerebrosidase-p2 (AID 348; in the data active means potency below about 10 µM; further: potency means the concentration at half of the fitted maximal effect). Conditions: purified GBA, blue fluorogenic substrate, 40 min. A digest of the protocol:
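Normal human glucocerebrosidase (0.2 nM) with blue fluorogenic substrate (80 uM final) in citrate/phosphate pH 5.9 with 10mM sodium taurocholate, 0.01% tween-20; 40 min RT, NaOH/glycine stop; fluorescence Ex 365/Em 440; AC50 from a titration from 0.6 nM upwards.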

Assay [9] can be described thus: AP1 Signaling Pathway (AID 357; active means well fitted curve in either direction with a large enough effect, not every such curve was filed as active; further: on the % scale 0 is the no-effect control and ±100 the full control effect). The following applies: ME-180 AP-1-bla reporter, EGF-induced, beta-lactamase ratio, 5 h; at 7.69 µM (top of the series) unless noted. A digest of the protocol: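 Cells are seeded overnight, exposed to compound titrations and an EC50 level of EGF for 5 hours at 37 °C, then loaded with CCF4 dye for 2.5 hours. Beta-lactamase activity under the AP-1 element is read as a blue/green ratio.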

Assay [10] in a line: NFAT Signaling Pathway (AID 444; active means well fitted curve in either direction with a large enough effect, not every such curve was filed as active;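 further: carbachol stimulus at about its EC50 of 1 µM final; on the % scale 0 is the no-effect control and ±100 the full control effect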). The following applies: Jurkat NFAT-bla M1, carbachol, beta-lactamase ratio, 5 h; at 7.69 µM (top of the series) unless noted. A digest of the protocol: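 Jurkat cells with NFAT-driven β-lactamase reporter and co-expressed M1 receptor, stimulated with carbachol (final 1 uM, ~EC50), compound titration, 5 h at 37 °C. CCF4 loaded 1 h at RT; 460/530 nm ratio gave %activity and AC50.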

Assay [11] is described as follows: Stat Signaling Pathway (AID 446; active means well fitted curve in either direction with a large enough effect, not every such curve was filed as active;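 further: ME-180 cervical cancer cells given 40 pM IL-6 alongside compound; SIE-controlled beta-lactamase reporter measured as 460/530 nm FRET emission ratio; on the % scale 0 is the no-effect control and ±100 the full control effect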). The following applies: ME-180 (cervical carcinoma) SIE beta-lactamase reporter, IL-6 stimulated, 5 h; at 7.69 µM (top of the series) unless noted. A digest of the protocol: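 Overnight-plated ME-180 cells bearing a STAT Inducible Element beta-lactamase reporter; 5 h co-exposure to compound and 40 pM IL-6; values normalized to 300 pM IL-6 and 125 nM JAK inhibitor controls.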

For assay [12], the target named is 3',5'-cyclic-AMP phosphodiesterase 4B (Homo sapiens) (UniProt Q07343). The experiment in a line: qHTS Assay for Inhibitors of PDE-IV (AID 607; active means well fitted activation curve with a large enough effect in the main read-out, with a control signal flat, not every such curve was filed as active; further: % of control where 0% means no effect). In outline:
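Live HEK293 cells with a modified cyclic nucleotide-gated (CNG) channel report intracellular cAMP via membrane-potential dye fluorescence (ex 535/em 590 nm). Endogenous PDE-IV was targeted. Compounds were tested at up to 22.9 uM final; RO 20-1724 100 uM served as control.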

Assay [13] addresses Cytochrome P450 3A4 (Homo sapiens) (UniProt P08684). The experiment in a line: qHTS Assay for Inhibitors and Substrates of Cytochrome P450 3A4 (AID 884). Further: on the % scale 0 is the no-effect control and ±100 the full control effect; nearly all actives have a fitted effect of over 50% in size. A digest of the protocol:
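Luminescent readout of luciferin produced by CYP3A4 (20 nM) dealkylation of Luciferin-PPXE, 25 uM (its KM). NADPH-driven reaction ran 60 min at RT after 10 min compound preincubation; data scaled to 57 uM ketoconazole as 100% inhibition.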

Assay [14] concerns the target Rap guanine nucleotide exchange factor 4 (Homo sapiens) (UniProt Q8WZA2). The experiment in a line: Confirmatory qHTS for agonist of cAMP-regulated guanine nucleotide exchange factor 4 (EPAC2) (AID 1645884).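 Further: nucleotide exchange releases bodipy-GDP from Rap1 and this lowers its fluorescence; on the % scale 0 is the no-effect control and ±100 the full control effect; nearly all actives have a fitted effect of over 65% in size.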
For assay [15], the target named is Mitogen-activated protein kinase 10 (Mus musculus) (UniProt Q61831). Nature of the assay: JNK3 AlphaScreen Assay (AID 530; active means well fitted curve in either direction with a large enough effect, not every such curve was filed as active). In outline:
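Activity was read by AlphaScreen after JNK3-containing HepG2 lysate (cytokine pre-activated) phosphorylated biotinylated GST-cJun with 10 uM ATP at room temperature. Phospho-Ser73 cJun antibody with Protein-A acceptor beads provided detection.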
For orientation: In Alpha technology, singlet oxygen from a donor bead excites a nearby acceptor bead.

Assay [16] deals with Rap guanine nucleotide exchange factor 4 (Homo sapiens) (UniProt Q8WZA2). Nature of the assay: Confirmatory qHTS for antagonist of cAMP-regulated guanine nucleotide exchange factor 4 (EPAC2) (AID 1645885). Further: on the % scale 0 is the no-effect control and ±100 the full control effect; nearly all actives have a fitted effect of over 25% in size.
The target of assay [17] is Dual specificity protein kinase CLK4 (Homo sapiens) (UniProt Q9HAZ1). Nature of the assay: qHTS Assay for Inhibitors of CDC-like Kinase 4 (ADP-FP Assay) (AID 1795).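 Further: recombinant human CLK4 phosphorylating RS repeat peptide at 1 µM ATP; on the % scale 0 is the no-effect control and ±100 the full control effect; nearly all actives have a fitted effect of over 60% in size.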 A digest of the protocol: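 Kinase activity was followed as ADP output, converted from fluorescence polarization with a calibration curve. Reactions ran one hour at low ATP (1 uM) with RS peptide substrate.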

The target in assay [18] is Ubiquitin carboxyl-terminal hydrolase 1 (Homo sapiens) (UniProt O94782). Nature of the assay: Inhibitors of USP1/UAF1: Pilot qHTS (AID 504865).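 Further: rhodamine fluorescence freed from ubiquitin-rhodamine substrate followed over time; top concentration of the series differs between compounds; on the % scale 0 is the no-effect control and ±100 the full control effect; nearly all actives have a fitted effect of over 35% in size.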 In outline:
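Enzyme-free wells gave the negative control, while test wells held 1nM USP1/UAF1 preincubated with compound for 15 min at room temperature. Ub-Rho at 150nM final started the reaction, and fluorescence at 480/540 nm was recorded kinetically.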

Unmarked numbers belong to inactive results. Results filed as inconclusive are left out. The source made the active and inactive calls. Unless noted, the call rests on the fitted dose curve; in most records, active means well fitted curve in the direction sought with a large enough effect; inconclusive means small, poorly fitted or top-dose-only effect, or another doubt; inactive means no such curve, though single readings can be large; an effect the other way counts as inactive or inconclusive.

Sequence of Lysosomal acid glucosylceramidase (Homo sapiens) (P04062 whole entry, looked up): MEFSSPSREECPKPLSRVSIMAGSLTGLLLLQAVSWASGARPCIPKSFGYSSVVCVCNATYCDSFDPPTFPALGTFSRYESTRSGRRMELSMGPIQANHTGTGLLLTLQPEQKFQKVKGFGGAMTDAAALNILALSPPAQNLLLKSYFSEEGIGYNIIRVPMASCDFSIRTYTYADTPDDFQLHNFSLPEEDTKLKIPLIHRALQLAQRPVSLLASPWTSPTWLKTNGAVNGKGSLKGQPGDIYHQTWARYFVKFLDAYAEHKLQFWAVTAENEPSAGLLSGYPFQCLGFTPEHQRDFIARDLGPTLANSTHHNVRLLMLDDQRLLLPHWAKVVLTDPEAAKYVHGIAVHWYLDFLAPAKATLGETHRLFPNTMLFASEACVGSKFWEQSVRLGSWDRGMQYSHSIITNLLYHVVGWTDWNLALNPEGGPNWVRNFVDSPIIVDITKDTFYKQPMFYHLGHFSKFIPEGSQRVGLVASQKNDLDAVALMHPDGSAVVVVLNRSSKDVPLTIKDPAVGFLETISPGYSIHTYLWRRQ
Sequence of 3',5'-cyclic-AMP phosphodiesterase 4B (Homo sapiens) (Q07343 whole entry, looked up): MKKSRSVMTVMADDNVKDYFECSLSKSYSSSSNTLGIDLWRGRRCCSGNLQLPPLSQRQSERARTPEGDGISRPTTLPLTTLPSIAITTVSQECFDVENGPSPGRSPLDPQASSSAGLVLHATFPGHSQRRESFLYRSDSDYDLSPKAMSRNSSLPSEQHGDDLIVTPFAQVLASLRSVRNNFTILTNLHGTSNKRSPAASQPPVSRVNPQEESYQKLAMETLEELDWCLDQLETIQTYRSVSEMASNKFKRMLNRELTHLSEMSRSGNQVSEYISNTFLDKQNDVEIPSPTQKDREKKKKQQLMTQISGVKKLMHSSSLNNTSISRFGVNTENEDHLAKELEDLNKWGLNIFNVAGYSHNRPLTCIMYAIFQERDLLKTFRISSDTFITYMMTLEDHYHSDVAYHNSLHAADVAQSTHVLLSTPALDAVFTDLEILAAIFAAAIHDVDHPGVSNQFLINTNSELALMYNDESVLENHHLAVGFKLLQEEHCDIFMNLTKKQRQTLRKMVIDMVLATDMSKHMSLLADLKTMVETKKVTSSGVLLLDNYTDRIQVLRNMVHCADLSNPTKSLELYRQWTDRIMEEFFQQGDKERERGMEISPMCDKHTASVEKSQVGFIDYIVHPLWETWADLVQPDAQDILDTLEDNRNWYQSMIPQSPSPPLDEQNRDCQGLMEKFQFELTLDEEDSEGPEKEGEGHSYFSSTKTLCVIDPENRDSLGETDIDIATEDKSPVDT
Sequence of Glucocorticoid receptor (Homo sapiens) (P04150 whole entry, looked up, the tested form may be a part): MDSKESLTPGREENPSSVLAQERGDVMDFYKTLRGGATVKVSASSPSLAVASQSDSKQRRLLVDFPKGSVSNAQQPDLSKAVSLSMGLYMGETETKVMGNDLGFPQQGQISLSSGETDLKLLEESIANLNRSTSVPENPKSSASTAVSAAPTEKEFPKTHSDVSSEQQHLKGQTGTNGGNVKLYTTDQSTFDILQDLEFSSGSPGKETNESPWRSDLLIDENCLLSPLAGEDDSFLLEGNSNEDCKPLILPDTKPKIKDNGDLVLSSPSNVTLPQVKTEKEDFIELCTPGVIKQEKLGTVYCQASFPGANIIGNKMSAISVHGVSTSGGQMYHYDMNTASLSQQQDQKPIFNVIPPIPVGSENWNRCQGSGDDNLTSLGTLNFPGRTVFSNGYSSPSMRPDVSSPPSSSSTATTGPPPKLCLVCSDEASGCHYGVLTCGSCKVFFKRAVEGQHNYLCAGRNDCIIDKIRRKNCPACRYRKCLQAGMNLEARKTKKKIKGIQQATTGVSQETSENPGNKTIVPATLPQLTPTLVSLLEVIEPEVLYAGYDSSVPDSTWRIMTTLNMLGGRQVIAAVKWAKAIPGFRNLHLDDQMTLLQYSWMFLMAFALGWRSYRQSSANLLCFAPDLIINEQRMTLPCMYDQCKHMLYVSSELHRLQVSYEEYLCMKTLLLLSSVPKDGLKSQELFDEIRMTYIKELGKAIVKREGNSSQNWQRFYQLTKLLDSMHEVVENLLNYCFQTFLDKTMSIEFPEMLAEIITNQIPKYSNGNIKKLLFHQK
Sequence of Cytochrome P450 3A4 (Homo sapiens) (P08684 whole entry, looked up): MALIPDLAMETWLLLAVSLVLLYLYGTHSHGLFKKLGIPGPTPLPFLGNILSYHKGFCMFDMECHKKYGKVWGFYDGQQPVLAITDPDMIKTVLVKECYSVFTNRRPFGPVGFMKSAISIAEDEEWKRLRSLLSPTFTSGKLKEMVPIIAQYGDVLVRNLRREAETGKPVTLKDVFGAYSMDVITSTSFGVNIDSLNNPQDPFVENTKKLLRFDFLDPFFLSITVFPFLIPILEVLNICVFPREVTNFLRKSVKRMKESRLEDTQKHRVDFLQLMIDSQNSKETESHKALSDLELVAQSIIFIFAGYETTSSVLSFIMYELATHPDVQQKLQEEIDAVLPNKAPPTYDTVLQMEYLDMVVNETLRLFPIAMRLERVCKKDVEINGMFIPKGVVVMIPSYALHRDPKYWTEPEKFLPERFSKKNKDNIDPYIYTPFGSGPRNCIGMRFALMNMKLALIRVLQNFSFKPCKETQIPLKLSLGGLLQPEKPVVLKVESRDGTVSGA
Sequence of Cytochrome P450 1A2 (Homo sapiens) (P05177 whole entry, looked up): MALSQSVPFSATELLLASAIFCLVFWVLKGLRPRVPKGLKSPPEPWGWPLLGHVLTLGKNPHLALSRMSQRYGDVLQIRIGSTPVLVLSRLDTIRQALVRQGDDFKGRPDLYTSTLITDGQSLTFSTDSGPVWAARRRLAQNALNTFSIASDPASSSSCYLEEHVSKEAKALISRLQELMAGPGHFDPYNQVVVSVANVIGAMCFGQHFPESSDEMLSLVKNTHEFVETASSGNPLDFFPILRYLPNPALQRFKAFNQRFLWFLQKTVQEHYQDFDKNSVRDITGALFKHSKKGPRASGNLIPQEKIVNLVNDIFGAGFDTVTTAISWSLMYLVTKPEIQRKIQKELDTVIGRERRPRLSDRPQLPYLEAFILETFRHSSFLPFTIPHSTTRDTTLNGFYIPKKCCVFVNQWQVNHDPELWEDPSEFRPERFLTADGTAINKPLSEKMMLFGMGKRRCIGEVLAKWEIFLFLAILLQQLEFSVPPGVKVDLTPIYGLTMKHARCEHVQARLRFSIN
Sequence of Rap guanine nucleotide exchange factor 3 (Homo sapiens) (O95398 whole entry, looked up): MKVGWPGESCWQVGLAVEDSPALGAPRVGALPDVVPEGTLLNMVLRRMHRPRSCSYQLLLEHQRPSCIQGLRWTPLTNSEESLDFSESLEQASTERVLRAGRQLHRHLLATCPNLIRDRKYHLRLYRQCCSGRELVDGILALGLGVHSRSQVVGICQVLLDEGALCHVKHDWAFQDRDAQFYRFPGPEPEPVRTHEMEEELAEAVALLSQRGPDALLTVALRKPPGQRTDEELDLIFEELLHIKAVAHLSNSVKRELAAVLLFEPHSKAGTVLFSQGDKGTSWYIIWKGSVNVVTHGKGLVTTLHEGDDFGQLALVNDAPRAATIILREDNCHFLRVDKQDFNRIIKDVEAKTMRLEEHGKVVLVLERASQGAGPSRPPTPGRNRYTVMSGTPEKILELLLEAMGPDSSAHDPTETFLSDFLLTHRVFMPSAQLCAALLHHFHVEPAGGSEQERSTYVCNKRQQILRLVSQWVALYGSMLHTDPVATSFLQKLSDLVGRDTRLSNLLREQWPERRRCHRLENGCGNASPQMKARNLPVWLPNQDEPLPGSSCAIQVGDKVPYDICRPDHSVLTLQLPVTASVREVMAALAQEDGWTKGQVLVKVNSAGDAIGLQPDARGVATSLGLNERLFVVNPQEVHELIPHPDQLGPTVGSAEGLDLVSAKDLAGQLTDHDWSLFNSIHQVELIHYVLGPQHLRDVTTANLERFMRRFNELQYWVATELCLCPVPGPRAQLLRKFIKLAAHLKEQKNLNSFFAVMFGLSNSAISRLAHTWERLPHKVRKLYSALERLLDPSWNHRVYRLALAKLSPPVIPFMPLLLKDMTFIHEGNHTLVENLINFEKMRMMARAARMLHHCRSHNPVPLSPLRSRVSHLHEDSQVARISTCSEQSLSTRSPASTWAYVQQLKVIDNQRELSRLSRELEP
Sequence of Rap guanine nucleotide exchange factor 4 (Homo sapiens) (Q8WZA2 whole entry, looked up): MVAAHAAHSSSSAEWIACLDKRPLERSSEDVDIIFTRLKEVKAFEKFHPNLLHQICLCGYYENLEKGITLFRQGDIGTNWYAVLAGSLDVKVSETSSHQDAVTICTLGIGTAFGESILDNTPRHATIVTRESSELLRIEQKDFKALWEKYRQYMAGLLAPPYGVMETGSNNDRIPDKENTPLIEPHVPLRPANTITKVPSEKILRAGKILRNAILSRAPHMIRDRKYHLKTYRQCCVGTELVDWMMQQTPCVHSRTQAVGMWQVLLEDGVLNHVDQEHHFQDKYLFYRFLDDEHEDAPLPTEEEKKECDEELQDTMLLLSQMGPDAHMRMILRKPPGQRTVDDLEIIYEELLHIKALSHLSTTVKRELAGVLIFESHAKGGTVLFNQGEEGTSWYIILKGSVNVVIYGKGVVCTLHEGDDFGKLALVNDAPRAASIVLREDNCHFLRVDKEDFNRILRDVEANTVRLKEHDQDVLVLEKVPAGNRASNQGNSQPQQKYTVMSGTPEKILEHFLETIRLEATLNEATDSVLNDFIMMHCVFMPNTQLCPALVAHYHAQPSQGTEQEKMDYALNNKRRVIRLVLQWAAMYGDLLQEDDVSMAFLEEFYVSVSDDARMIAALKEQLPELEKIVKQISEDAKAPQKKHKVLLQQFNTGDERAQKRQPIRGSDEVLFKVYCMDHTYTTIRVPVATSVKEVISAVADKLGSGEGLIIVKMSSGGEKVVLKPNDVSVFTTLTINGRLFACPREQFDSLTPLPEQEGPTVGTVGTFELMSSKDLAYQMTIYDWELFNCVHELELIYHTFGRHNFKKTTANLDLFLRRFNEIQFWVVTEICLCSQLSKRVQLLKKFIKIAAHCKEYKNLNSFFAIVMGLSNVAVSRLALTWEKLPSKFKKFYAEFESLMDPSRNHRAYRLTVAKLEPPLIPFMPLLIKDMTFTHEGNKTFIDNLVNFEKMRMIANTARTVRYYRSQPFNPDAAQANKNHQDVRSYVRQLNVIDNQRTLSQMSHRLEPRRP

As to `COC(=O)C1=C(C)NC(C)=C(C(=O)OCCSc2ccccc2)[C@@H]1C`, the Potency in assay [1] is 0.794 µM (active); in assay [2] it was more than 46 µM; in assay [3], more than 46 µM. The Potency result in assay [4], in assay [6] and in [7] was “inactive” throughout. In addition, the outcome in assay [5] was inactive.

`Cn1cccc1C(=O)N1CCC2(CC1)CN(c1cccc(-c3ccccc3)c1)C2`: the values for the Potency in assay [8], in [1] and in assay [3] were more than 11.4 µM, 25.1 µM (active) and more than 46 µM, respectively. The activity change, negative = inhibition in [9] was -14%; in [10], -2.77%. Also, the activity, negative = inhibition in assay [11] was -13.7%. The Potency entry in assay [12], in assay [13], in assay [6], in assay [7] and in assay [14] was “inactive” in each case. Also, the result in assay [5] was inactive.

For `COC(=O)N1CCC2(CCCN(c3cccc(-c4ccccc4)c3)C2)CC1`, the figures for the Potency in assay [8] and in [3] were more than 11.4 µM and more than 46 µM, respectively. Further, in [9], the activity change, negative = inhibition was 3.74%. In assay [11], the activity, negative = inhibition was -6.31%. Moreover, the Potency entry in assay [15], in assay [12], in [6], in assay [7], in assay [14] and in [16] was “inactive” throughout. Further, the result in assay [5] was inactive.

Turning to `O=c1c(-c2cccs2)nc2cnc(Nc3ccccc3)nc2n1C[C@H]1CCCO1`, the activity change, negative = inhibition was -12.9% in assay [9] and -16.9% in assay [10]. In addition, the results for the Potency in assay [1], in assay [2] and in assay [3] were 2.51 µM (active), more than 9.22 µM and more than 46 µM, respectively. Further, the activity, negative = inhibition in assay [11] was 22.1%. For the same compound, the Potency entry in [15], in assay [12], in assay [4], in [17], in assay [18] and in assay [6] was “inactive” throughout. The Potency result in assay [7] and in assay [16] was “inactive” throughout. For the same compound, in assay [5], the outcome was inactive.

With `COc1ccc(C(=O)N2CCC3(CC2)CN(c2cccc(-c4ccccc4)c2)C3)cc1`, the Potency was more than 11.4 µM in assay [8] and more than 46 µM in assay [3]. In addition, the activity change, negative = inhibition in [9] is -18.9%. The activity, negative = inhibition in assay [11] was -19.1%. The Potency entry in [12], in assay [6], in assay [7], in assay [14] and in assay [16] was “inactive” in each case. Besides, in [5], the result was inactive.

With `COc1cccc(Cn2c(=O)c(-c3cccs3)nc3cnc(Nc4cccc(OC)c4)nc32)c1`, the Potency in assay [8] was more than 11.4 µM; in [1] it was 2.51 µM (active); in assay [2], more than 9.22 µM; in [3] it was more than 46 µM. The activity change, negative = inhibition in assay [9] was -17.2%. Also, the activity, negative = inhibition in assay [11] was 26.3%. The Potency entry in [15], in [4], in assay [6] and in assay [16] was “inactive” throughout. In assay [5], the outcome was inactive.

In the case of `COc1cc(/C=C\c2ccc(OC)cc2OC)cc(OC)c1`, the Potency in [1] is 0.794 µM (active); in [2], more than 46 µM; in assay [3], more than 46 µM. Moreover, the Potency result in [12], in [4], in assay [6], in assay [7] and in [14] was “inactive” in each case. For the same compound, the outcome in [5] was inactive.

With `COCCn1c(=O)c(-c2cccs2)nc2cnc(N3CCOCC3)nc21`, the Potency in assay [8] is more than 11.4 µM; in assay [2] it was more than 9.22 µM; in assay [3], more than 46 µM. Moreover, the activity change, negative = inhibition is -6.06% in [9] and 2.93% in assay [10]. In addition, the activity, negative = inhibition in assay [11] was -8.84%. Also, the Potency result in assay [15], in assay [12], in [17], in [18], in [6] and in assay [16] was “inactive” each time. For the same compound, in assay [5], the result was inactive.
